rTrxR1 inhibitor – qHTS Assay for Inhibitors of Mammalian Selenoprotein Thioredoxin Reductase 1 (TrxR1): qHTS. recombinant rTrxR1, NADPH fluorescence consumption, selenite substrate. AID 588453, 2011. 390,000 tested, 1% active. Thioredoxin reductase 1, cytoplasmic (Rattus norvegicus), O89049. Potency, µM (series often up to 114 µM), without a hit: at the top dose activity change, negative = inhibition, usual class: inhibitors; note: potency is the fitted concentration of half-maximal effect; % is set by controls: 0 for no effect and ±100 for the full control effect; nearly all actives have a fitted effect of over 65% in size
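Rat TrxR1 (90 nM in the dispensed reagent) was pre-reduced with 400 uM NADPH for 5 min at room temperature, then incubated with compound for 15 min. After 400 uM selenite was added, NADPH fluorescence (Ex 340/Em 450 nm) was followed for 8 min.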
Coupling enz – qHTS Assay for Inhibitors of Fructose-1,6-bisphosphate Aldolase from Giardia Lamblia: Coupling assay counterscreen. activity change, negative = inhibition, % at 58.2 µM, hits read low. coupling enzyme system counterscreen, AmpLite Red fluorescence. 290,000 tested, 0.67% active; in the data active = activity change below about -30%; note: % is set by controls: 0 for no effect and ±100 for the full control effect
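Compounds tested against the coupling enzymes alone at 57.5 uM final; readout was AmpLite Red fluorescence (525/598 nm) after 20 min at RT.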
Eya2 inh – qHTS Assay for Inhibitors of the Phosphatase Activity of Eya2 | 330,000 tested, 0.006% active | Potency, µM (highest dose often 76.9 µM), for the others: top-dose activity, negative = inhibition, usual class: inhibitors | Protein phosphatase EYA2 (Homo sapiens), O00167 | AID 488837, 2010 | recombinant Eya2, OMFP fluorescence dephosphorylation (OMFP is methylfluorescein phosphate); note: potency is the fitted concentration of half-maximal effect; % is set by controls: 0 for no effect and ±100 for the full control effect
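Eya2 protein (added as 0.2 uM solution) was preincubated with compound for 10 min at ambient temperature in 50 mM HEPES pH 7.5, 50 mM NaCl, 5 uM MgCl2, 0.05% BSA, 1 mM DTT. OMFP (added at 50 uM) then reacted 10 min; fluorescence read at 485/525 nm.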
IDH1 R132H inh – qHTS for Inhibitors of mutant isocitrate dehydrogenase 1 (IDH1): qHTS; AID 602179, 2012; 390,000 tested, 0.093% active; IDH1-R132H enzyme, NADPH consumption, diaphorase/resazurin fluorescence; Isocitrate dehydrogenase [NADP] cytoplasmic (Homo sapiens), O75874; Potency, µM (highest dose often 76.6 µM), for the others: at the highest dose activity change, negative = inhibition, usual class: inhibitors; note: potency is the fitted concentration of half-maximal effect; % is set by controls: 0 for no effect and ±100 for the full control effect; nearly all actives have a fitted effect of over 65% in size
Target sequence (O75874 whole entry R132H, stated change not applied): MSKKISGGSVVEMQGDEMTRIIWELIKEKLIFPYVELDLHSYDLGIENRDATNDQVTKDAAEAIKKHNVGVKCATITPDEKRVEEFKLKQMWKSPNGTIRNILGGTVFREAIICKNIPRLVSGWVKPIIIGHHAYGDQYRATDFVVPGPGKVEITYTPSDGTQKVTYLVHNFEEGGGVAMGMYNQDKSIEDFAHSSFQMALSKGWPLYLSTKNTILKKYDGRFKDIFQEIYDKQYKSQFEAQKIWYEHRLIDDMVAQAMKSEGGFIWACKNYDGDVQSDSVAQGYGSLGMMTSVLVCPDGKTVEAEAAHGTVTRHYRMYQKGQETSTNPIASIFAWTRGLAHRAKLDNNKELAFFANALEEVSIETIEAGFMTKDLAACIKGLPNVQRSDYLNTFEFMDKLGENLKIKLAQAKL
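IDH1-R132H (0.5 ug/mL dispensed) in pH 7.5 Tris buffer was preincubated 30 min with compound, then given a substrate mix of 0.016 mM NADPH and 2 mM alpha-KG for 80 min at room temperature; remaining NADPH was read by diaphorase/resazurin fluorescence.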
TrxR1 substrate – qHTS Assay for Substrates of Mammalian Selenoprotein Thioredoxin Reductase 1 (TrxR1): qHTS; Thioredoxin reductase 1, cytoplasmic (Rattus norvegicus), O89049; 390,000 tested, 0.01% active; Potency, µM (highest dose often 114 µM), inactives show top-dose activity change, negative = substrate turnover; AID 588456, 2011; purified TrxR1 substrate turnover, NADPH consumption readout; note: potency is the fitted concentration of half-maximal effect; % is set by controls: 0 for no effect and ±100 for the full control effect; nearly all actives have a fitted effect of over 50% in size
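Rat TrxR1, dispensed at 90 nM, was prereduced with 400 uM NADPH (final) for 5 min at ~22 deg C, then incubated with compound 15 min before 400 uM selenite. A first-read NADPH fluorescence drop versus no-compound background flagged substrates.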
IDH1 autofl – qHTS for Inhibitors of mutant isocitrate dehydrogenase 1 (IDH1): Cherrypicks Autofluorescence Interference; AID 623980, 2012; inhibition of signal, % at 51.2 µM; shares compounds with IDH1 R132H inh; 750 tested, under 10 active; Resorufin detection reagent fluorescence interference, cell-free;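 note: 0% = wells with normal resorufin and full inhibition = wells lacking resorufin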
WT IDH1 inh – qHTS for Inhibitors of mutant isocitrate dehydrogenase 1 (IDH1): Cherrypicks in WT IDH1. shares compounds with IDH1 R132H inh. WT IDH1 enzyme, NADPH diaphorase/resazurin fluorescence. Potency, µM (titrated, usually from 115 µM), for the others: at the highest dose activity change, negative = inhibition, most hits filed as inhibitors. 750 tested, 9% active. AID 623995, 2012;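 note: potency is the fitted concentration of half-maximal effect; 0% = full WT IDH1 enzyme control and full inhibition = no enzyme wells; nearly all actives have a fitted effect of over 55% in size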
Target sequence (O75874 whole entry, looked up): as the sequence (O75874 whole entry R132H, stated change not applied) above, with H132R counted along it
mIDH1 confirm – qHTS for Inhibitors of mutant isocitrate dehydrogenase 1 (IDH1): Confirmation of Cherrypicks; shares compounds with IDH1 R132H inh; IDH1 R132H enzyme, NADPH diaphorase/resazurin fluorescence; Potency, µM (series often up to 76.6 µM), for the others: top-dose activity change, negative = inhibition, actives largely listed as inhibitors; 750 tested, 83% active; AID 624002, 2012; note: potency is the fitted concentration of half-maximal effect; nearly all actives have a fitted effect of over 50% in size
Active calls of the source: *; [ ] = remark or other dose. Shown are actives, neighbours in structure and some others; about 1.5% of the full set was active somewhere. Unless noted, calls come from the whole dose curve; as a rule, active = well fitted curve in the direction sought with a large enough effect; inconclusive = small, poorly fitted or top-dose-only effect, or another doubt; inactive = no such curve, though single readings can be large; an effect the other way counts as inactive or inconclusive.

How did CCCn1c(=N)c(S(=O)(=O)c2ccccc2)cc2c(=O)n3ccccc3nc21 do in these assays?
rTrxR1 inhibitor: 83.2%; Coupling enz: 1.6; Eya2 inh: -2.2%; IDH1 R132H inh: 39.8µM*; TrxR1 substrate: 51.7%[57.1 µM]; IDH1 autofl: 4.1; WT IDH1 inh: 6.8%; mIDH1 confirm: 20µM*

What do the screens show for `CC1CCc2c(sc3nc(C(C)(C)C)nc(N4CCN(C(=O)CCl)CC4)c23)C1` (centres undefined)?
rTrxR1 inhibitor: inconclusive; Coupling enz: -2.4; Eya2 inh: -3.4%; IDH1 R132H inh: 41.4µM*; TrxR1 substrate: -6.0%; IDH1 autofl: -4.2; WT IDH1 inh: 44.7µM*; mIDH1 confirm: 3.16µM*

Results for O=C1CCSC2(C(=O)N(Cc3ccc(F)cc3)c3ccccc32)N1c1ccc(F)c(F)c1 (centres undefined) ?
rTrxR1 inhibitor: 8.5%; IDH1 R132H inh: 39.8µM*; TrxR1 substrate: -6.0%; IDH1 autofl: -4.7; WT IDH1 inh: -7.5%; mIDH1 confirm: 14.1µM*

Results for Clc1cccc(Cl)c1OCCCCN1CCCCC1 ?
rTrxR1 inhibitor: 14.7%; Coupling enz: 1.6; Eya2 inh: -20.4%; IDH1 R132H inh: 3.3%; TrxR1 substrate: 2.4%

What do the screens show for `Cc1ccc(-c2cc(C(F)F)n3ncc(C(=O)N4CCCCC4c4cccnc4)c3n2)cc1` (centres undefined)?
rTrxR1 inhibitor: 23.1%; Coupling enz: 0.1; Eya2 inh: -1.1%; IDH1 R132H inh: inconclusive; TrxR1 substrate: 92.3%; IDH1 autofl: -5.3; WT IDH1 inh: 5.8%; mIDH1 confirm: 35.5µM*

How did COC(=O)CC1c2ccccc2C(Cc2ccc(OC)cc2)C(C)N1C(=O)OC (centres undefined) do in these assays?
Coupling enz: 0.1

Results for COc1cc(C2c3c(-c4cc(C)ccc4O)n[nH]c3C(=O)N2CCCO)ccc1OCCC(C)C (centres undefined) ?
rTrxR1 inhibitor: 3.8%; IDH1 R132H inh: 39.8µM*; TrxR1 substrate: -8.7%; IDH1 autofl: -0.7; WT IDH1 inh: -11.3%; mIDH1 confirm: 25.1µM*

Results for O=C(Nc1cc(Cl)cc2c1[nH]c1cnccc12)c1cccnc1 ?
Coupling enz: 0.0

What do the screens show for `CN(c1ccc(/C=C/c2ccccc2)cc1)P1(=O)NCCCO1` (centres undefined)?
rTrxR1 inhibitor: -12.2%; TrxR1 substrate: 22.0%

Results for O=C(CCc1ccccc1)c1ccc2c(c1)OCCCO2 ?
rTrxR1 inhibitor: 12.1%; Coupling enz: 0.5; Eya2 inh: 3.3%; IDH1 R132H inh: 2.7%; TrxR1 substrate: 1.9%

What do the screens show for `Cc1ccc2oc(-c3cccc(NC(=O)COc4ccc(Cl)cc4)c3C)nc2c1`?
rTrxR1 inhibitor: 33.8%; TrxR1 substrate: 13.6%

How did CCOC(=O)CSC1=C(C#N)C(c2ccccc2OCC)C(C#N)C(=O)N1 (centres undefined) do in these assays?
rTrxR1 inhibitor: -13.5%; Coupling enz: 9.8; Eya2 inh: 4.1%; IDH1 R132H inh: 46.5µM*; TrxR1 substrate: -4.9%; IDH1 autofl: -0.8; WT IDH1 inh: 84.1%; mIDH1 confirm: 50.1µM*

Results for COc1ccc(-c2c(-c3ccsc3)oc(=O)c3cc(OC)c(OC)cc23)cc1 ?
rTrxR1 inhibitor: 48.3%; Eya2 inh: 5.7%; IDH1 R132H inh: 11.2µM*; TrxR1 substrate: 18.8%[57.1 µM]; IDH1 autofl: 5.2; WT IDH1 inh: -0.4%; mIDH1 confirm: 8.91µM*

What do the screens show for `COc1ccc2c(c1-c1c3c(cc(Br)c1OC)CCCC3)CCCC2`?
Coupling enz: 1.7

What do the screens show for `O=S(=O)(Nc1ccc(S(=O)(=O)Nc2nccs2)cc1)c1ccc(Br)cc1`?
rTrxR1 inhibitor: 28.8%; Eya2 inh: -9.1%; IDH1 R132H inh: inconclusive; TrxR1 substrate: -0.6%; IDH1 autofl: 1.9; WT IDH1 inh: 7.9%; mIDH1 confirm: 39.8µM*

Results for O=C1CSC2(C(=O)N(Cc3ccccc3)c3ccccc32)N1c1ccc(Cl)cc1 (centres undefined) ?
rTrxR1 inhibitor: 27.6%[57.1 µM]; IDH1 R132H inh: inconclusive; TrxR1 substrate: 5.5%[57.1 µM]; IDH1 autofl: 2.8; WT IDH1 inh: 10.7%; mIDH1 confirm: 25.1µM*

What do the screens show for `CCOC(=O)C1=C(O)/C(=C/c2ccc(OCC(=O)O)c(OCC)c2)SC1=Nc1ccc(OC)cc1`?
rTrxR1 inhibitor: -17.9%; Coupling enz: -0.5; Eya2 inh: 1.3%; IDH1 R132H inh: 46.5µM*; TrxR1 substrate: -16.2%; IDH1 autofl: 8.4; WT IDH1 inh: 50.1µM*; mIDH1 confirm: inconclusive

Results for CC(C)c1nc(N2CCN(C(=O)c3ccco3)CC2)c(C#N)c2c1COC(C)(C)C2 ?
rTrxR1 inhibitor: 10.2%; Coupling enz: -0.6; Eya2 inh: 1.3%; IDH1 R132H inh: 20.7µM*; TrxR1 substrate: 63.1%; IDH1 autofl: -9.3; WT IDH1 inh: -9.9%; mIDH1 confirm: 20µM*

How did NNC(=O)CN1C(c2ccc(Cl)cc2)=Nc2ccc(Br)cc2C1c1ccccc1 (centres undefined) do in these assays?
rTrxR1 inhibitor: 0.3%; Coupling enz: -17.4; Eya2 inh: -1.3%; IDH1 R132H inh: inconclusive; TrxR1 substrate: -3.3%; IDH1 autofl: -13.2; WT IDH1 inh: inconclusive; mIDH1 confirm: -13.2%
